About 79,000 compounds went through this panel and 15% of them were active in at least one assay; those are over-represented in the sample as a whole. Cut-off read from the data, not from the text of the source: active = growth inhibition above about 70%; inactive = the rest.
Key:
[1] = NCI Yeast Anticancer Drug Screen. Data for the rad50 strain (AID 155);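 note: 0% = growth of vehicle-only cultures of the same strain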; details: S. cerevisiae rad50 strain growth inhibition; at 50.0 µM; active compounds read high
Outline: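 Vehicle-treated cultures provide the reference for the growth inhibition reported for compound-exposed, repair-deficient yeast.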

[2] = NCI Yeast Anticancer Drug Screen. Data for the mec2-1 strain (AID 157); details: S. cerevisiae mec2-1 strain, at 50.0 µM, active compounds read high
Outline: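 Each compound was tested on mec2-1 yeast, a strain altered in DNA damage repair or cell cycle control. Growth inhibition is reported relative to vehicle.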

[3] = NCI Yeast Anticancer Drug Screen. Data for the sgs1 mgt1 strain (AID 161);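 note: 0% = growth of cultures given vehicle only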; details: S. cerevisiae sgs1 mgt1 strain, at 50.0 µM, active compounds read high
Outline: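 Read-out: growth inhibition vs vehicle controls. Cells: mutant yeast strain deficient in DNA damage repair.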

[4] = NCI Yeast Anticancer Drug Screen. Data for the cln2 rad14 strain (AID 165);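 note: 0% = growth equal to vehicle treated cultures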; details: S. cerevisiae cln2 rad14 strain, at 50.0 µM, active compounds read high
Outline: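 Test compounds were added to cln2 rad14 yeast cultures; inhibition of growth was then determined by comparison with vehicle treatment.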

[5] = NCI Yeast Anticancer Drug Screen. Data for the bub3 strain (AID 167); details: S. cerevisiae bub3 mutant strain, at 50.0 µM, active compounds read high
Outline: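 Mutant yeast screening strain plus compound; vehicle-treated cultures serve as the 0% inhibition reference.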

[6] = NCI Yeast Anticancer Drug Screen. Data for the mlh1 rad18 strain (AID 175); details: S. cerevisiae mlh1 rad18 strain growth inhibition; at 50.0 µM; active compounds read high
Outline: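 Inhibition values reflect reduced growth of mutant yeast versus vehicle-treated controls following compound exposure; the mutations affect DNA damage repair.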

Measured: growth inhibition

[Br][Co][Br].[NH-]CC[NH-].[NH-]CC[NH-]
inactive: [1] 28.4% | [2] 15.6% | [3] 18.4% | [4] -6.95% | [5] 22.9% | [6] 17.8%

CCN(CC)C(=O)N1CC2CCC(C1)N2C
inactive: [1] -4.6% | [2] 3.55% | [3] -6.9% | [4] -5.45% | [5] -9.95% | [6] -10.2%

Cc1ccc2n[se]nc2c1
inactive: [1] 11.6% | [2] -15.4% | [3] -16.8% | [4] -0.3% | [5] -15.1% | [6] -8.15%

CNN
inactive: [1] 19.6% | [2] -4.8% | [3] 34.1% | [4] 3.3% | [5] -1.8% | [6] 40.1%

CN1CCC(C(O)(c2ccccc2)c2ccccc2)CC1
inactive: [1] -1.95% | [2] -11.3% | [3] 12.3% | [4] -39.1% | [5] -6.45% | [6] -25.4%

CC(C)CC1N=C(NN=C2CCCCC2)SP1(=O)NNc1ncccn1 (stereo unspecified)
inactive: [1] 1.25% | [2] 7.15% | [3] 12.5% | [4] 2.35% | [5] 0.4% | [6] -0.1%

CCCC(C)C1(C)C(=O)NC(=O)N(C)C1=O (stereo unspecified)
inactive: [1] 4.35% | [2] 18.1% | [3] 0.15% | [4] 11.8% | [5] 1.05% | [6] -11.9%

Cc1cccc(C)c1N
inactive: [1] 10.3% | [2] 2.4% | [3] -9.65% | [4] -36.5% | [5] 1.7% | [6] 16.8%

O=C(OC1CN2CCC1CC2)N(c1ccccc1)c1ccccc1 (stereo unspecified)
inactive: [1] 2.35% | [2] 0.25% | [3] -4.1% | [4] -4.75% | [5] 3.5% | [6] 13.3%

O=C(Cl)C1CCC1
inactive: [1] 11% | [2] -5.35% | [3] 10.1% | [4] -4.65% | [5] -7% | [6] 16.1%

CP(O)(=S)C1CCCCC1 (stereo unspecified) (tested in a mixture with another compound)
inactive: [1] 26.8% | [2] 1.1% | [3] -4.85% | [4] 5.3% | [5] 18.7% | [6] 13.8%

O=[N+]([O-])CCCCl
inactive: [1] 2.05% | [2] -3.05% | [3] -3.05% | [4] -7.95% | [5] 1.85% | [6] 2.35%

O=C([O-])C[SH2+].[Co+3].[NH-]CC[NH-].[NH-]CC[NH-].[O-][Cl+3]([O-])([O-])O
inactive: [1] 7.4% | [2] 20.1% | [3] 14.3% | [4] -16.6% | [5] 17.4% | [6] 20.4%

NC(CCl)=NC1CN2CCC1CC2 (stereo unspecified)
inactive: [1] -22.5% | [2] -20.4% | [3] -13.2% | [4] 5.9% | [5] -32.1% | [6] -7.15%

CC(C)=CCN1CCC2(C)c3cc(O)ccc3CCC2C1 (stereo unspecified)
inactive: [1] -9.9% | [2] -8.8% | [3] -0.8% | [4] -31.2% | [5] -6.5% | [6] -2.1%

Brc1ccc2nncc(N3CC3)c2c1
inactive: [1] -13.2% | [2] -16.6% | [3] 4.55% | [4] 8.5% | [5] -9.3% | [6] -20.6%

CCc1ccccc1C(C(=O)NC1CN2CCC1CC2)c1ccsc1 (stereo unspecified)
inactive: [1] -10% | [2] -28.8% | [3] -43.3% | [4] -21.2% | [5] 8.05% | [6] -23.1%

CC1(C)CC(OP(=O)(Cl)OC2CC(C)(C)N(O)C(C)(C)C2)CC(C)(C)N1O
inactive: [1] 1.8% | [2] -0.75% | [3] 7.85% | [4] -7.35% | [5] 1.1% | [6] -7.65%

Cc1cc(N(CCCl)CCCl)ccc1C=Nc1ccccc1F
inactive: [1] 8.3% | [2] -5.4% | [3] 3.6% | [4] -40.4% | [5] 6.85% | [6] 0.5%

O=C=Nc1cccc(S(=O)(=O)F)c1
inactive: [1] 56.8% | [2] 4.15% | [3] 26% | [4] 28.4% | [5] 33.9% | [6] 11.9%

CCC(=O)O[C@H]1CC[C@H]2[C@@H]3CCC4=C/C(=N/NC(=O)c5cccc6c(=O)c7ccccc7[nH]c56)CC[C@]4(C)[C@H]3CC[C@]12C
inactive: [1] 13.7% | [2] 15.5% | [3] -16.4% | [4] -8.75% | [5] -17.2% | [6] -7.95%
